In all, about 33,000 sequences were measured (“E-score (-0.5 to 0.5)”: median about -8e-05, highest 2% from about 0.23 on). The sample as a whole holds a higher share of the highest values than the screen did.
These sequences were tested against T1, Nrg2 (UniProt P38082) (assay: PBM E-score (8-mer binding enrichment) (E-score (-0.5 to 0.5)); higher = stronger / more preferred TF binding). Conditions: protein concentration: 100 nM; construct: GST-full length.
T1 sequence: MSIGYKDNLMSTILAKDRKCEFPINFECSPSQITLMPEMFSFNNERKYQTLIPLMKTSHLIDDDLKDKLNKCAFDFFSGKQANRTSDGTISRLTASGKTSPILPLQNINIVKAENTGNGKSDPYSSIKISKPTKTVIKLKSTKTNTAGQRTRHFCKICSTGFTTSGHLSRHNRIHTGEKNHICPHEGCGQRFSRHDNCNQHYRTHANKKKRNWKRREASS
Procedure: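 Universal 'all 10-mer' protein binding microarrays (Agilent AMADID 015681) probed with GST-tagged S. cerevisiae TFs (full-length or DBD) made by in vitro transcription/translation (PURExpress), about 100-200 nM. Bound TF was detected with fluorescent anti-GST. Each ungapped 8-mer (which stands for itself and its reverse complement) is scored by the PBM enrichment score (E-score), a modified Wilcoxon-Mann-Whitney statistic from -0.5 to +0.5, computed with the Universal PBM Analysis Suite. Scale: above 0.35 generally sequence-specific binding.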

Row | Sequence | PBM E-score
1 | AATGCAAC | 0.127
2 | CGTAGATA | -0.0208
3 | CCATGCAG | 0.155
4 | ATTCGGGG | 0.243
5 | TACCATCA | -0.169
6 | TCCGGTAA | -0.0902
7 | CGCGCGAA | 0.157
8 | AACTTTGA | -0.0178
9 | ATACAATC | -0.0431
10 | CGCCCCCA | -0.194
11 | GGATTCGA | -0.0125
12 | AAGCGCTT | 0.303
13 | CACAGACA | 0.118
14 | CGGCTATA | -0.0676
15 | AGTCCCTA | 0.0553
16 | CGGGTAAG | -0.13
17 | CTGAGAAC | 0.0907
18 | ATGGGGTC | 0.299
19 | AATGGCAG | 0.0917
20 | ATTGCAAG | 0.137
21 | ACGCGCGG | 0.192
22 | AGAGCCCC | -0.139
23 | GCCGCAAA | 0.157
24 | ACCATGGG | -0.0447
25 | TAATATAA | 0.302

Row | Sequence | PBM E-score
26 | AGACGCTA | -0.138
27 | GGCGACCA | -0.146
28 | AGTCGCGA | 0.226
29 | GGTTGCAA | 0.111
30 | CGCGCAGC | 0.0142
31 | CCCCTCCC | -0.102
32 | ACTACCTG | 0.0949
33 | ATGGGGTA | 0.127
34 | AGGCCGGG | -0.266
35 | AAGAGAAT | 0.231
36 | CAGACAAC | 0.178
37 | ATTTCTCC | 0.0443
38 | TGCCCGCA | 0.148
39 | TCGCAGAA | -0.114
40 | AAGGGTCT | 0.273
41 | CCTTCGCC | -0.31
42 | CGCGACAA | 0.308
43 | GATCTTCA | 0.0364
44 | GGCGAGCC | -0.0861
45 | ACCCGCGC | 0.229
46 | ATGAGCTA | 0.069
47 | ATAATATA | 0.268
48 | TCGAACAA | 0.259
49 | GGATCGCC | 0.0218
50 | ATAATATG | 0.198

Row | Sequence | PBM E-score
51 | GGCCTAAC | 0.0899
52 | CAGTTGCC | -0.092
53 | ACTACAGC | -0.271
54 | ATGGCCTC | -0.0922
55 | ACGAACAA | 0.124
56 | ATGACAAG | 0.142
57 | ATTGCGTC | 0.237
58 | CTAAATAC | 0.0507
59 | GAACAATA | 0.277
60 | AAGGGCAT | -0.139
61 | GCCCTGAA | 0.22
62 | CTGGGTCC | -0.288
63 | CCTGATAC | 0.229
64 | TACCACAA | 0.0795
65 | CAACGGTG | -0.187
66 | ATATCATA | 0.174
67 | ATAGAAGA | -0.158
68 | ATTCGACC | -0.0786
69 | GATAATTA | 0.0635
70 | ACCTGAGC | 0.0385
71 | ACGAGGGC | 0.0428
72 | CGCTGGCA | 0.0236
73 | ACTAATCG | 0.278
74 | GCGCGATA | 0.254
75 | CACAGCGC | 0.156

Row | Sequence | PBM E-score
76 | ACCAGAAA | 0.041
77 | GCTGTGTA | -0.051
78 | AATTTATC | 0.312
79 | CCTGCTGA | 0.171
80 | CATGGTCC | 0.0356
81 | ATCTGCGG | 0.229
82 | ATAAAAAT | 0.122
83 | ATAGTCGG | -0.122
84 | ACCCAGGA | -0.227
85 | CGTTAAAC | 0.0981
86 | AAATCGAC | 0.237
87 | ACGACTAT | 0.0778
88 | GGCTGCCA | -0.173
89 | CAATTCGA | -0.135
90 | CGGTCCAA | -0.224
91 | ATACAACG | 0.0553
92 | CGTTCTCA | -0.0327
93 | ATTTTGAG | 0.0761
94 | ATCAACCG | 0.0105
95 | CAGTATGA | 0.178
96 | CATAGCTC | -0.112
97 | GGTGCCTA | -0.0877
98 | TCCAGAGA | -0.144
99 | AATGGCAT | 0.26
100 | ATAGGGAC | 0.139

Row | Sequence | PBM E-score
101 | AACTGCAT | 0.232
102 | CAGTGAAA | 0.0943
103 | CGCATGCG | 0.0387
104 | CTATAGGA | -0.0776
105 | GCCACAAA | 0.0838
106 | GAATAATC | 0.185
107 | CGACGGTA | 0.0706
108 | AATTGAGT | 0.245
109 | GTACTACA | 0.191
110 | CCTTTAAG | -0.0435
111 | AAGGGTTA | 0.076
112 | TATTACCA | 0.0363
113 | AAGGTCCG | -0.0532
114 | ATACTGTC | 0.256
115 | GATGAAAA | 0.0467
116 | CAATTCGC | 0.277
117 | CAACCTAA | 0.059
118 | CTACAGGC | -0.0785
119 | CTAGTCGA | -0.0659
120 | CCGTGGAA | -0.00678
121 | CGCCTAGC | -0.315
122 | CCCGCAAG | -0.15
123 | GCACTAGA | -0.0716
124 | AGGGTCGC | 0.243
125 | CATGGGGA | 0.135

Row | Sequence | PBM E-score
126 | AGGGGCCC | 0.276
127 | AGAATGGC | 0.0093
128 | ATAAATAG | 0.0238
129 | ATTAATTC | 0.229
130 | ATAATCGC | -0.0299
131 | AGTAAGAG | -0.0249
132 | AAACCTCC | -0.115
133 | CCCGCCAC | 0.269
134 | GAGGGCCC | 0.151
135 | ACTAGAGT | -0.204
136 | GACAACTA | 0.158
137 | AGGCTGAA | -0.0879
138 | GCCCCCAA | -0.331
139 | CAAACCAC | -0.00637
140 | GGTATTTA | 0.0832
141 | GTCTAAAA | -0.0766
142 | ACCGTTCA | -0.164
143 | AACCAGGG | 0.176
144 | ATCGCGAC | 0.0998
145 | ATTCCACA | 0.243
146 | ACAGCTGA | 0.0892
147 | AAGGGACA | 0.137
148 | GTATTATA | 0.254
149 | AACTTATC | 0.121
150 | ATACTCGA | 0.0646

Row | Sequence | PBM E-score
151 | AACTCGGA | 0.13
152 | CGGACCTA | 0.0604
153 | TAAAATGA | 0.254
154 | GTGATGAA | 0.0611
155 | AAGCGATT | -0.0219
156 | TAGAGATA | 0.0396
157 | ATGCTTTA | -0.178
158 | GAGGCCTC | -0.327
159 | CATCCGAA | 0.168
160 | AAAAACTT | -0.148
161 | CTGGAATC | -0.164
162 | CGAATCAC | 0.117
163 | AATCGATC | 0.0541
164 | ATTAACAC | 0.246
165 | ATGAGACA | 0.0867
166 | ATCCAAAT | 0.0165
167 | ATGAAGTC | -0.0277
168 | CTCACGCC | 0.0298
169 | AAATTCGG | 0.205
170 | ACCCGCGG | 0.275
171 | ATAGTAGC | 0.25
172 | AGGCGCGC | 0.0865
173 | AGGGCCCA | 0.359
174 | GCGCTACC | -0.139
175 | ACAGGGAC | 0.339
